TCR act – activates T cell receptor signaling; primary human leukocytes, anti-CD3, IL-2 HTRF, 48 h; Potency, µM (series often up to 9.22 µM), without a hit: at the highest dose activation of IL-2 secretion, hits mostly activators; 330,000 tested, under 10 active; AID 504894; also: % of control where 0% means no effect
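IL-2 release read by HTRF sandwich (Eu cryptate donor, d2 acceptor, 665 nm emission) after 48 hr exposure of primary human leukocytes to compound together with anti-CD3 beads in the absence of co-stimulatory signals.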
Nrf2 activator – activators of Nrf2 (ARE) signaling; AREc32 ARE-luciferase reporter (MCF7-derived line), luminescence, 24 h; Potency, µM (highest dose often 46.1 µM), inactives show at the highest dose activation, actives largely listed as activators; actives 0.31% (n = 410,000); AID 624171; also: potency is read from the fitted curve at half-maximal effect; % of control where 0% means no effect; nearly all actives have a fitted effect of over 65% in size
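Nrf2 activation is followed as ARE-luciferase induction in the AREc32 line after one day of compound treatment; luminescence is read with Steady-Glo.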
Nrf2 inh – blocks Nrf2 signaling; A549 ARE-Fluc reporter, luciferase luminescence, 18-24 h; AID 504444; actives 2.1% (n = 360,000); Potency, µM (doses to about 46 µM), without a hit: top-dose activity change, negative = inhibition, hits mostly inhibitors; also: potency is read from the fitted curve at half-maximal effect; % is scaled to controls: 0 for no effect and ±100 for the full control effect; nearly all actives have a fitted effect of over 60% in size
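Reporter: ARE-Fluc in A549. Exposure: 18-24 h, 37 °C, 5% CO2, 5% FBS OPTI-MEM. Readouts: fluorescent cytotoxicity (CellTiter-Fluor), then luminescent Nrf2 signal after BugLite.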
A549 viability – counter-screen for Nrf2 inhibitors: cytotoxicity in A549 cells | A549 ARE-Fluc cells, CellTiter-Fluor viability, 18-24 h | AID 504648 | Potency, µM (doses to about 46 µM), for inactives: at the highest dose activity change, negative = cytotoxicity, most hits filed as inhibitors | actives 0.16% (n = 390,000); also: potency is read from the fitted curve at half-maximal effect; % is scaled to controls: 0 for no effect and ±100 for the full control effect
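Cytotoxicity counterscreen: CellTiter-Fluor fluorescence was measured in A549 ARE_Fluc cells after 18-24 h of compound exposure in a concentration series. The subsequent BugLite luminescent read reports ARE-luciferase activity.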
CCT chaperon mod – modulators of cytosolic chaperonin (CCT/TRiC) activity | purified chaperonin ATPase assay, HTRF ADP detection, 30 min | activity change, % (test concentration not listed), hits read low | actives 0.3% (n = 360,000); in the data active = activity change below about -30%; also: % is scaled to controls: 0 for no effect and ±100 for the full control effect
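TRiC at 40 or 20 nM final (batch-dependent) in 30 mM Tris pH 7.4, 100 mM KCl, 5 mM MgCl2, 1 mM DTT, with compound at single 76 uM and 10 uM ATP, 30 min at 37 deg C. ADP detected by HTRF Transcreener, 665/615 ratio.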
AT treatment – candidate therapy for ataxia-telangiectasia; F2112 A-T fibroblasts, KAP-1 phosphorylation AlphaLISA; neocarzinostatin DNA damage 30 min before lysis; Potency, µM (doses to about 57.5 µM), inactives show top-dose activation, usual class: activators; actives 0.19% (n = 320,000); also: potency is read from the fitted curve at half-maximal effect; % of control where 0% means no effect; nearly all actives have a fitted effect of over 45% in size
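ATM-like activity read as KAP-1 phosphorylation via AlphaLISA donor/acceptor antibody pairs after lysis and 6 hr at 25C. Cells were ATM-null patient fibroblasts (F2112, hTERT), dosed 60 min, then exposed to the DSB inducer NCS for 30 min.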
* = called active by the depositor; ? = inconclusive; · = no result shown; [ ] = dose if it differs, or a comment. A selection: hits, their analogues and other compounds. The true share with any hit is near 2.6%. Unless noted, calls follow the shape of the dose curve; as a rule, active = well fitted curve in the direction sought with a large enough effect; inconclusive = small, poorly fitted or top-dose-only effect, or another doubt; inactive = no such curve, though single readings can be large; an effect the other way counts as inactive or inconclusive.

SMILES	TCR act	Nrf2 activator	Nrf2 inh	A549 viability	CCT chaperon mod	AT treatment
Cc1ccc(Cl)cc1NC(=O)CNC(=O)N1CC(=O)Nc2ccccc21	-5.6%	0.6%	5.0%	2.2%	0.4	-3.6%
Cc1cn([C@@H](CCCCNC(=O)OC(C)(C)C)C(=O)NCCCCCCCCCCC(=O)N2CCN(C(=O)OC(C)(C)C)CC2)nn1	-6.3%	-1.3%	10.3µM*	16.4µM*	0.5	-1.5%
COc1ccc(N2CCN(C(=O)CCS(=O)(=O)c3ccc4c(c3)CCN4C(=O)C3CC3)CC2)cc1	-6.5%	-0.6%	?	3.1%	-1.4	1.0%
CCn1c(C)[n+](CC)c2ccc(C(=O)N(C)c3ccccc3)cc21	-1.5%	-0.5%	12.1%	-3.3%	-32.9*	-0.9%
COCCCN1C(=O)C(=O)/C(=C(/O)c2ccc(S(=O)(=O)N3CCOCC3)cc2)C1c1ccc(Cl)cc1 (stereo not given)	-2.0%	0.1%	-1.4%	10.4%	0.7	-3.3%
CC(OC(=O)C1=COCCO1)C(=O)NC1(C#N)CCCCC1 (stereo not given)	-4.7%[46.1 µM]	-0.4%	1.7%	0.7%	-1.8	16.2%
CCC(=O)N1CCc2cc(S(=O)(=O)CCC(=O)NCc3ccc(F)cc3)ccc21	·	0.2%	2.9%	0.1%	·	·
Cc1ncc(S(=O)(=O)c2ccccc2)c(-c2ccccc2)n1	-6.7%	-0.4%	-2.4%	0.5%	1.7	3.3%
O=C(c1ccco1)c1cn(CCOc2ccc(Cl)cc2)c2ccccc12	·	0.4%	4.7%	-1.0%	·	·
O=C(Nc1ccc(S(=O)(=O)NCc2ccco2)cc1)c1ccncc1	12.3%	6.6%	13µM*	-3.8%	-2.2	-5.8%
O=C(Cn1[nH]c(=O)c2ccccc2c1=O)OCC(=O)c1ccc(Br)cc1	-1.8%	-0.2%	-9.8%	6.5%	-1.2	-4.1%
CCC(=O)N1N=C(c2ccc(NS(=O)(=O)c3ccc(C)cc3)cc2)CC1c1ccco1 (stereo not given)	-0.7%	0.4%	18.4µM*	-19.1%	-1.3	9.1%
CCOC(=O)c1ccc(NS(=O)(=O)c2ccc3c(c2)CCN3C(=O)CC)cc1	·	-0.9%	25.9µM*	1.2%	·	·
O=[N+]([O-])c1cc2c(c(CSc3nnc(Nc4ccccc4)s3)c1)OCOC2	-1.0%	0.3%	-10.7%	-9.1%	-0.2	-6.9%
CNc1cccc(S(=O)(=O)N2CCCN(S(=O)(=O)c3ccc4c(c3)OCCO4)CC2)c1	·	·	-7.5%	-2.8%	·	·
COc1ccccc1NC(=O)CSc1nnc2c3ccccc3n(C(C)C)c2n1	·	0.4%	18.4µM*	?	·	·
CCNC(=S)N1CCN(c2cccc(C(F)(F)F)c2)CC1	-0.8%[46.1 µM]	-0.3%	-25.0%	-1.5%	0.3	-1.4%
O=C(Nc1nnc(Cc2ccc(Cl)cc2)s1)C1CCN(C(=O)c2ccco2)CC1	·	·	16.4µM*	-5.6%	·	·
C=CCn1c(=N)n(CC(=O)OC)c2ccccc21	-1.8%	3.8%	·	-1.1%	-0.9	14.1%
O=C(Nc1ccccn1)c1ccc(Cl)c([N+](=O)[O-])c1	·	10µM*	?	-10.7%	0.6	-11.0%
CC(=O)c1c(C)[nH]c(C(=O)Nc2cc(S(=O)(=O)N3CCCCC3)ccc2C)c1C	-14.5%	10.1%	?	2.0%	0.8	1.2%
CCOC(=O)C1CCCN(S(=O)(=O)c2ccc3c(c2)CCCN3C(C)=O)C1 (stereo not given)	·	4.1%	·	-9.0%	·	·
CCCc1nn(C)c(C(=O)Nc2ccc(C(C)(C)C)cc2)c1Cl	-1.1%[46.1 µM]	2.8%	6.9%	0.3%	0.1	35.5µM*
Cc1ccc(-n2nc3c(=O)n(CC(=O)NCCC4=CCCCC4)nc(C)c3c2C)cc1	-8.8%	0.4%	?	-8.5%	-77.6*	-1.3%
CC(C)C1C(=O)Nc2ccc(S(=O)(=O)NCCc3ccc(Cl)cc3)cc21 (stereo not given)	·	0.0%	?	-0.1%	·	·
SMILES	TCR act	Nrf2 activator	Nrf2 inh	A549 viability	CCT chaperon mod	AT treatment
FC(F)(F)c1cccc(N2CCN(C(=S)NC3CCCC3)CC2)c1	-1.5%	-0.1%	23.1µM*	-16.6%	-0.6	-1.0%
O=C(N=Nc1c(O)[nH]c2ccccc12)c1cccc(S(=O)(=O)N2CCCCC2)c1	-3.8%[46.1 µM]	-0.4%	-9.3%	3.4%	-5.6	·
CCCC[C@H]1CCCO[C@@](C(=O)NCc2ccccc2)(C(F)(F)F)C1	·	·	16.3%	19.6%	·	·
C=CCN1C(=O)/C(=C/N(C)C)S/C1=N\S(=O)(=O)c1cccs1	·	0.0%	·	·	1.1	·
COc1cc2oc3ccccc3c2cc1N(CC(=O)N(C)C)S(=O)(=O)c1ccccc1	0.0%	-0.2%	16.5%	-0.3%	2.1	·
O=C(Cn1c(=O)n(-c2ccccc2)c(=O)c2ccc(C(=O)NCc3ccc4c(c3)OCO4)cc21)Nc1ccc(Br)cc1	·	0.3%	-7.8%	-3.1%	·	·
Cc1ccc(C(C)C)c(OCCCN(C)Cc2ccccc2)c1	-6.0%[46.1 µM]	2.6%	13.6%	8.4%	1.2	35.5µM*
O=C(N/N=C/c1ccc(OC(=O)c2ccccc2Cl)cc1)c1ccccn1	5.0%	1.3%	?	0.5%	-1.4	11.6%
CCn1c(SCC(=O)N/N=C/C=C\c2ccco2)nc2ccccc21	1.2%[46.1 µM]	3.55µM*	?	-0.3%	0.6	-8.8%
O=C(O)C1CCN(C(=O)CSc2nc3cc(Cl)ccc3c(=O)n2Cc2ccccc2)CC1	-2.8%	-0.2%	-26.6%	-3.6%	-2.4	0.4%
Cc1nn(-c2ccccc2)nc1C(=O)c1c(C)[nH]n(-c2ccccc2)c1=O	-5.7%	-0.1%	20.6µM*	?	-2.4	-9.1%
O=C(/C=C\c1ccco1)Nc1nc(-c2ccc3ccccc3c2)cs1	5.5%[46.1 µM]	3.1%	14.6µM*	13.6%	-3.2	-3.9%
CCCC(=O)C1=C(c2ccc(C)c(C)c2)N(C(=O)CCC)n2c(CC)nnc2S1	·	0.4%	·	-19.8%	·	·
Cc1cc(NC(=O)CC2CCCC2)n(-c2nc3ccccc3[nH]2)n1	4.7%	0.0%	25.9µM*	?	-1.0	12.9%
COc1ccc(C(CC(=O)NCc2ccccc2)N2Cc3ccccc3C2=O)cc1 (stereo not given)	·	0.3%	?	1.1%	·	·
O=C(NCc1ccco1)Nc1ccc2nsnc2c1	-7.7%	22.4µM*	4.4%	-13.3%	-1.0	7.9%
CC(C)(C)OC(=O)NCC(=O)NNC(=O)c1cc2ccccc2[nH]1	·	·	4.1%	1.8%	·	·
O=[N+]([O-])c1ccccc1C=NNc1ccccc1	-2.1%	6.31µM*	-0.6%	-8.2%	-1.5	·
Cc1ccc2nsnc2c1NC(=S)NC(=O)c1ccco1	4.6%[46.1 µM]	6.31µM*	3.8%	1.8%	0.3	2.4%
O=[N+]([O-])c1ccc(NN=Cc2ccco2)nc1	4.5%	0.891µM*	?	?	-0.7	·
Fc1cccc(CSc2ccc3nnc(-c4cccnc4)n3n2)c1	·	3.1%	?	3.8%	-30.3*	1.1%

High-throughput results (PubChem)
